Source: PubChem BioAssay
CHO-K1 Ca antag: M1 antagonist counterscreen hit in parental CHO-K1 cells. ATP-induced calcium, Fluo-8 fluorescence. inhibition, % at 3 µM. 0.6% of 360,000 active;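 active = inhibition above a per-plate cutoff, the plate's mean sample inhibition plus 3 SD, cut at about 24% in these data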;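 also: 0% = DMSO plus EC80 ATP and 100% = DMSO alone without ATP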
CHRM1 antagonist: antagonists of human M1 muscarinic receptor | 1.3% of 360,000 active | CHO-K1 hM1, Fluo-8 calcium fluorescence, ACh EC80 antagonist | AID 588852 | inhibition, % at 3 µM | P11229;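 active = percent inhibition above its own plate's cutoff, namely the mean of that plate's compound wells plus 3 SD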;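 also: peak over basal fluorescence ratio during 140 s after agonist addition; 0% = ACh EC80 plus DMSO and 100% = DMSO alone without agonist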
Target sequence (P11229 whole entry, looked up): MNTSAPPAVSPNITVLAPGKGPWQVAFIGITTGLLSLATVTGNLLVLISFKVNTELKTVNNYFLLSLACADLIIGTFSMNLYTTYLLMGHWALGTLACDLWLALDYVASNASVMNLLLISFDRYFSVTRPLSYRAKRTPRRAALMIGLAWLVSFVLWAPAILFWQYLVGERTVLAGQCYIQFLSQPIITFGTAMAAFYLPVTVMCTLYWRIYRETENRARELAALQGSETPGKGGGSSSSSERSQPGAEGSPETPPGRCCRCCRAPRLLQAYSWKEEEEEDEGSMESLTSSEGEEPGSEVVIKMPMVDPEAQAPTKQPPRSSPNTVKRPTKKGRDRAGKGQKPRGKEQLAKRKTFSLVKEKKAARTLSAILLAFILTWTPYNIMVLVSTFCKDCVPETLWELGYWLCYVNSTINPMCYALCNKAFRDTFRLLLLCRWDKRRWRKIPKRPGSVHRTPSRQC
M1 PAM parental: M1 PAM counterscreen hit in parental CHO-K1 cells; activation, % at 3 µM; ATP EC20, Fluo-8 calcium fluorescence; 0% at ATP EC20, 100% at ATP max; 0.02% of 360,000 active;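 active = activation above the run cutoff, the mean activation of all test compounds plus 3 SD, cut at about 40% in these data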;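 also: peak over basal fluorescence ratio in a 140 s read after ATP addition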
CHO-K1 Ca ag: counter-screen for M1 agonists: effect in parental CHO-K1 cells; Fluo-8 calcium fluorescence; scaled to maximal ATP response, vehicle zero; activation, % at 3 µM; 0.48% of 360,000 active; AID 602248; in the data active = activation above about 15%;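 also: untransfected CHO-K1 host cells lacking M1 receptor as counterscreen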
M1 PAM: positive allosteric modulators of human M1 muscarinic receptor | activation, % at 3 µM | 0.088% of 360,000 active | P11229 | CHO-K1 hM1, Fluo-8 calcium fluorescence, ACh EC20; 0% = ACh EC20, 100% = maximal ACh; in the data active = activation above about 19%, passing the limit was not always enough
CHRM1 agonist: human M1 muscarinic receptor agonism; P11229; CHO-K1 hM1, Fluo-8 calcium fluorescence, agonist mode; 0% DMSO, 100% acetylcholine EC100; activation, % at 3 µM; 0.33% of 360,000 active;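 active = activation above the run's mean compound activation plus 3 SD, cut at about 16% in these data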;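 also: peak over basal fluorescence ratio within a 140 s kinetic read after compound addition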
The depositor's hits bear a star. A selection: hits, their analogues and other compounds. The true share with any hit is near 2.3%.

SMILES	CHO-K1 Ca antag	CHRM1 antagonist	M1 PAM parental	CHO-K1 Ca ag	M1 PAM	CHRM1 agonist
CC12CCC(=O)C=C1CCC1C2CCC2(C)C(c3csc(N)n3)CCC12 (centres undefined)	5.4	79.4*	-0.1	7.3	-26.5	1.2
O=C(Nc1ncccc1O)c1ccc(Oc2ccccc2)cc1	-14.6	-3.4	-5.1	1.1	0.0	-3.4
COc1cccc(C(=O)OCC(=O)Nc2ccccc2N2CCOCC2)c1	-4.7	-1.7	12.1	1.7	0.7	-2.2
COc1ccc(NC(=O)CSc2ncccc2C(=O)OC(C)C)cc1OC	26.9*	15.0	-9.5	8.6	-6.8	-0.8
O=C(Nc1ccccc1)Nc1ccc(-n2ccc(C(F)(F)F)n2)cc1	25.7*	67.8*	-18.6	16.7*	-23.7	3.9
CC1=C(C(=O)N2CCOCC2)C(c2ccc(Cl)cc2)NC(=S)N1 (centres undefined)	6.5	-2.8	13.8	19.7*	11.1	-7.3
C/C=C(/C)C(=O)OC1CC(C)(C)C[C@H]2C3=CC[C@@H]4[C@@]5(C)CCC(O[C@@H]6O[C@@H](C(=O)O)[C@@H](O)C(O[C@@H]7OC[C@H](O)[C@@H](O)[C@@H]7O[C@@H]7OC(CO)C(O)[C@@H](O)[C@@H]7O)C6O[C@@H]6OC(CO)C(O)C(O)C6O)[C@@](C)(CO)[C@@H]5CC[C@]4(C)[C@]3(C)CC(O)[C@@]12CO (some centres undefined)	49.0*	73.5*	-21.5	66.7*	-36.5	62.0*
CCN(CC)C(=O)C1=C(C)N(Cc2ccc(OC)cc2)C(=O)C(CC(=O)NC(c2ccccc2)c2ccccc2)C1 (centres undefined)	-18.4	-8.6	13.4	1.3	13.0	-5.5
O=C(NCCCc1ccccc1)C1CCN(c2nnc(-n3cccc3)s2)CC1	5.7	-2.9	4.6	0.2	-0.8	-8.2
Nc1[nH]n(-c2ccccc2)c(=O)c1N=Nc1ccccc1[N+](=O)[O-]	-4.2	-0.8	-9.2	0.1	4.7	-0.7
O=C(NCCc1ccc(Cl)cc1)c1ccc(CS(=O)Cc2ccccc2Cl)o1 (centres undefined)	-4.7	36.6*	-0.8	8.8	-17.6	-1.8
CC1(O)c2ccccc2C(=O)N1CCc1ccccc1F (centres undefined)	-12.5	-9.0	19.6	0.1	1.9	-4.6
Brc1ccccc1OCCN1CCCC1	-13.7	-9.4	15.7	1.0	-3.5	-5.9
COc1ccc(N2CCN(CC(O)COC(c3ccc(F)cc3)c3ccc(F)cc3)CC2)cc1 (centres undefined)	-15.1	38.6*	10.7	0.1	-13.6	-10.7
Cc1cccc2c1N(CCCOc1ccccc1)C(=O)C2=O	2.7	-12.1	5.6	0.5	12.8	20.2*
Cc1ccc(OCC(=O)c2cc(C)n(Cc3cccs3)c2C)c([N+](=O)[O-])n1	28.3*	19.7	-11.4	7.0	-10.9	-1.5
Cc1ccc(NC(Cc2cc(C)no2)c2ccccc2)cc1 (centres undefined)	-17.2	-0.7	46.0*	14.0	8.1	3.4
O=C(Nc1cccc(C(=O)Nc2cccc(Br)c2)c1)c1ccccc1	25.4*	0.1	-20.0	7.6	-7.7	3.2
N#CCCN(C(=O)COC(=O)c1ccc(CNS(=O)(=O)c2ccc(F)c(Cl)c2)cc1)c1ccc(F)cc1	1.1	78.6*	10.7	5.8	-27.4	-12.9
O=C(COc1ccccc1)NC(=S)Nc1cccc2c(O)cccc12	-5.9	2.5	4.7	6.9	3.2	19.1*
Cc1ccc2c(c1)CCCN2CC(=O)Nc1cc(S(=O)(=O)N2CCCC2)ccc1Cl	-14.1	-9.3	-3.1	-0.2	-4.5	-8.0
Cc1noc(C)c1NC(=O)N(C)C[C@H]1OCc2cnnn2CCCC(=O)N([C@H](C)CO)C[C@H]1C	-4.7	-21.0	13.1	0.2	26.6*	5.2
Cc1oc(-c2ccc(Cl)cc2)nc1CN1CCCC(C(=O)NC2CC2)C1 (centres undefined)	-10.8	-2.2	8.7	0.7	-0.8	-6.0
COc1ccc(NC(=O)COc2ccc(C(=O)OCC(=O)N(C(C)C)C(C)C)cc2OC)cc1	-20.2	-4.0	17.2	3.4	3.6	-3.5
CN(C)S(=O)(=O)c1ccc2oc(SCC(=O)c3c(N)n(C4CC4)c(=O)[nH]c3=O)nc2c1	-15.0	11.5	9.9	20.4*	-3.2	-4.1
COC(=O)c1ccc(N)nc1	1.5	-2.4	-10.5	0.1	-1.0	21.5*
Cc1cccc(C(=O)NCCCNC(=O)c2cccnc2)c1	-9.6	-16.8	-5.2	-0.1	21.3	1.2
C/C(=N/O)c1ccc(Oc2cnccn2)cc1	8.8	-14.4	6.8	0.3	8.8	-6.1
C[C@H]1CN([C@@H](C)CO)S(=O)(=O)c2ccc(Br)cc2O[C@@H]1CN(C)C(=O)C1CCOCC1	2.0	-7.7	4.0	0.2	0.4	-3.9
COc1ccc(-c2cn(-c3ccc(SC(F)F)cc3)c3[n+]2CCC3)cc1OC	-3.8	1.9	15.2	0.2	-8.8	-10.4
